The values that follow come from the supplement of paper PMC10681739.

± gives the standard deviation of the averaged measurements. The full ranking holds about 4,100 sequences; the median of “arbitrary fluorescence units” is about 780, and the highest 2% start at about 22,000. This excerpt belongs to a sample that is enriched for the highest values.

The assay has as its target T1, ETS1 (UniProt P14921).
T1 sequence: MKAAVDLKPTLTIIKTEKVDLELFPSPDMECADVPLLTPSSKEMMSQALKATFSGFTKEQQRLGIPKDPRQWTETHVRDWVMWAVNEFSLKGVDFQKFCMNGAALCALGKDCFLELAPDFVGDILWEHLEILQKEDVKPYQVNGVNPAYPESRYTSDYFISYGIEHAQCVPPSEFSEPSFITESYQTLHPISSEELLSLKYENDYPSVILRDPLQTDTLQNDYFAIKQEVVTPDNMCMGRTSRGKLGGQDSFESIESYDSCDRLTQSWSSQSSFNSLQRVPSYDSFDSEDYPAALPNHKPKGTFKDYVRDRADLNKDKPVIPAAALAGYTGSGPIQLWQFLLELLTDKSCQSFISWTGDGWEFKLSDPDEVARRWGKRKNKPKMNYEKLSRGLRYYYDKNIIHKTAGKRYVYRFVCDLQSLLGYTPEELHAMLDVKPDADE
In words: ETS1 binding intensity (PBM fluorescence), ETS1 alone (arbitrary fluorescence units); higher = stronger binding. The following applies: ETS1 concentration 1 nM; RUNX1 concentration 0 nM. Here is the method:
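gcPBM on 36-bp genomic-derived probes (partner site mutated) containing one ETS1 site and no RUNX1 site. Recombinant human ETS1 (1 nM) was incubated alone or with RUNX1 (25 nM) and detected by anti-ETS1 antibody fluorescence. Values are medians over 4 replicate spots (not normalised). The probes sit in constant array flanks that are not printed.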
As to GATGAGGGCTTGCGCGCAAACAGCCCGGAAATGAGG, the ETS1 binding intensity was found to be 1010.

CCTGAGCGCCCGGAAGGAAGGCTGGGGTAGGTTGTC: the ETS1 binding intensity amounted to 756.

Sequence GGGGACCGGAAAGGGAGGGGTGGGCCGTAGGCGCCG displayed an ETS1 binding intensity of 4430.

In turn, TTGGTGACCTCTTCCTGTCCGCTGGGGTGTTGTTAC displayed an ETS1 binding intensity of 3680.

In the case of GGCACTTCCGGTCCTGACCTGAAGCGCTCACCGTCA, the ETS1 binding intensity worked out at 55000.

For TATTTCCTGTGCACAGAAGCAGCTGGGCCGAAGAGT, the ETS1 binding intensity turned out to be 34400.

On to GCGCCCCGCTTCCGGGGCCGCCCTAAACGGCGGCCG, for which the ETS1 binding intensity turned out to be 10100.

As for CTTAGCACTTGTAGTCAGCCTGCTTCCGGCTGTGGC, the ETS1 binding intensity came out at 2100.

Sequence CTCTGGGAGGCCGCCGCTTTCCACCGGAAAGAGGGT had an ETS1 binding intensity of 555.

Sequence TATCAGCTTCCGACGTGCCCCTCGGTATCTGGACTA displayed an ETS1 binding intensity of 1600.

As for AGAAGTGCAGTGGAGGAGGGCCGGAACGGTGACTAT, the ETS1 binding intensity turned out to be 393.

The sequence TCGCTTCCGGTGTCGGTTACAGACTGGGGTTGCCAT yielded an ETS1 binding intensity of 30000.

Consider CTCCGCGCAGCCCCAGAGACCCTTGGGAAGTGTGGT, for which the ETS1 binding intensity amounted to 320.

Sequence AGGTACAACACCAGACGGTAGGCCAGGAAATCGCAG returned an ETS1 binding intensity of 407.

In turn, AACAGTACTTCCGGGGCAAGTGAGCGCCTACAAGGC showed an ETS1 binding intensity of 30400.

As to GCCCCGGAAGCTCCTTAAGGAGGACCGTGTGAGTTT, the ETS1 binding intensity turned out to be 1880.

The sequence GGAGGGGCTGGCCGGAAGTGAACCGAAGAGCACGCT registered an ETS1 binding intensity of 16700.

For the sequence TGAGCCCTACTTCCGGTGGTGCTGTGCTCTGCCCCT, the ETS1 binding intensity amounted to 29700.

Turning to CAGATTTCCGGCTTCTGAGGAGCTGCCCTACCCCAG, the ETS1 binding intensity was 38200.

In turn, CTCGTGTTTTGTAGCTGTGTTCTGTCCGGTCAGTTG had an ETS1 binding intensity of 502 ± 32.

As to AAACTACTTCCCCATATCATCTGTAGCTTGCACAAC, the ETS1 binding intensity came to 1180.

On to CCCTCCGGCCCTCAGCCCTGCCCAAACGGAAGTGCT, for which the ETS1 binding intensity was found to be 787.

Sequence AACTTCCTTCCCGAGAGCCTGAAGCAGCCGTAGGCC registered an ETS1 binding intensity of 9120.

As for GATGGGCTGGGGATGTGGCCTGTTTGCCGCTGGCGA, the ETS1 binding intensity amounted to 361.

TCGGGCTGCCGAAGAGCAGCTATTTCCTGTCTGCAC showed an ETS1 binding intensity of 5010.

Turning to GAGAAACGTCAGGCATGGCCGGGCCACCAGGAAAAC, the ETS1 binding intensity amounted to 347.

As to GGAGCGCGCTGGGGACGTTTAAAGGAAATTTACAAT, the ETS1 binding intensity is 363.

Sequence GACGGCCGCTTTTGGCGCGGGACTTCCTGCCTGGCC displayed an ETS1 binding intensity of 3070.

Sequence AAATGAGCGGAGGTTGAGCCCTACTTCCGGTGGTGC showed an ETS1 binding intensity of 14100.

The sequence ACTTGACTTCCTGTGGGGTGTCTGGTGTCTGCACTT yielded an ETS1 binding intensity of 11700.

TTGCATGTAGTTTAGGCTGTAGTTTCCTCCTGTAGT: the ETS1 binding intensity was 534.

As for GGCCAAGAAATCCACTCAGAGGAAATCACAGGCCTG, the ETS1 binding intensity was 439.

TCCGTGAGGTGCAGCAGGTCGGTAGGCGGGAAATGG yielded an ETS1 binding intensity of 378.

Regarding TGGCTGTCACTTCCTGTCCCACTGTCGTTCCTGGGA, the ETS1 binding intensity amounted to 20600.

For CTGACGCATTTCCGGCCTTTGGGGTTGATCGGTCAT, the ETS1 binding intensity turned out to be 26200.

CCGCGTCCTCAGAGGTCCGGCCGGAAGTCACCTGAA: the ETS1 binding intensity was 8340 ± 1500.

GGCTGCGACTTCCGGACTGCTCCTGGCCGCTGGGGG registered an ETS1 binding intensity of 22900 ± 1200.

Sequence CAAAGTGATGGGGGAAATGGTTGTAGTTTTGGGTGG showed an ETS1 binding intensity of 514.

ACAGAGGTGCTACCCCAAGGACCGGAAGCAGAGACC showed an ETS1 binding intensity of 3940.

In the case of GACAAGATTGCAGGTGGCAACCCCATCCGGTTTGTT, the ETS1 binding intensity is 1400.

For the sequence TACCGGCGTTAATATAGTAAGGGCGGAAGTTCTCCT, the ETS1 binding intensity came out at 1190.

In turn, GCGAGCACTTCCGGTGTGTGAGCCTGCTGTTGCTAC displayed an ETS1 binding intensity of 32800.

The sequence GGTCTCTGCTTCCGGTCCTTGGGGTAGCACCTCTGT returned an ETS1 binding intensity of 32000.

The sequence GTCGGAAGTGGCCGTGAGCCCAAGCCGAGGTCCCGG gave an ETS1 binding intensity of 1130.

On to TTTTTTCCGCCTGTAGGGTCACATTGGGGTTGATTG, for which the ETS1 binding intensity stood at 2790.

Consider TTATCTGTCGTTCTTTTATGGGGTGGGCTTCCTCTG, for which the ETS1 binding intensity is 503.

Consider CAGCCGACTTCCGGGGTGGGGCTTGCTGCCGCTGAG, for which the ETS1 binding intensity worked out at 19300.

TGACATTTCCGGCCCCACCTCGGCCTGCAGCGCCGC: the ETS1 binding intensity was determined as 40200.

The sequence GGGGCAGGAAGTGGAGGTTTGAAGTGCTTTAGAGTA had an ETS1 binding intensity of 7390.

TGAACTCCGCCCAGCGCGATCCGGAAGCCTAGCGCC returned an ETS1 binding intensity of 443.

Turning to AGGCTCATTTCCTGTTTTCATGTAGTTTAGAGAAAA, the ETS1 binding intensity was 24300.

As to TCCCGCTTCGGCCAACAGCCGGGCCACTTCCGGGGC, the ETS1 binding intensity was 2910.

AGCAACCTACTACCCGGCGCCTGATTCACTTCCCTC displayed an ETS1 binding intensity of 391.

As for CACTCCCCTCCCGAGGTCACACTTCCGGCGGCCACC, the ETS1 binding intensity came out at 7960.

With TCAAGAAAACAGGAAACTCTCAAATCCAAGTTCTGA, the ETS1 binding intensity was found to be 3280.

AGCACTTCCGTTTGGGCAGGGCTGAGGGCCGGAGGG registered an ETS1 binding intensity of 16800.

As for GCGCGGACTCCGGGAAGCTGAGCGGCAAAGACCGTG, the ETS1 binding intensity amounted to 359.

The sequence ACGCGCGCGGGGGAGGTGGCTTCTTCCGGCCGGGCC showed an ETS1 binding intensity of 1860.

CTGACTTGTTGTAGTCTCTGCCACTTCCTGAGGTGT displayed an ETS1 binding intensity of 668.

Turning to CCAACAGCAGCGCTACTCCCGGCCGCTTCCGCCTGG, the ETS1 binding intensity amounted to 748.

For TTTCGAGAAAACCGGAAGTGCGTGGACACGCCCCGC, the ETS1 binding intensity is 31500.

With GTGAGCTTCCCGGCGCGCGGGGGGCGGTGCGCCTTC, the ETS1 binding intensity is 797.
